Test results taken from the supplement of paper PMC10338343.
± gives the standard deviation.

How the values were obtained:
[1] = test system: MILI (PIWIL2) piRISC loaded with L1MC piRNA (26 nt); assay: pre-steady-state target cleavage rate (min^-1); guide: L1MC piRNA 5'p-UAACUAAAUACUAUGCAAGCUGUAGG; higher = faster piRNA-guided slicing of the target; conditions: auxiliary factor: 500 nM mouse GTSF1
Outline: (§1)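 Active affinity-purified piRISC (1 nM) loaded with one synthetic guide was mixed with a transcribed, DNA-blocked target RNA library (0.1 nM), with or without 500 nM GTSF1 partner protein, in HEPES–potassium acetate buffer at 33 °C for 0–8 or 0–960 min. Uncleaved targets were sequenced, normalised to depth and to weakly complementary targets, and pooled across three trials, with k3 capped at 0.0001 min^-1. The pre-steady-state cleavage rate was determined with a burst-and-steady-state fit.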

[2] = test system: EfPiwi piRISC loaded with L1MC piRNA (26 nt); assay: pre-steady-state target cleavage rate (min^-1); auxiliary factor: 500 nM Ephydatia muelleri Gtsf1; guide: L1MC piRNA 5'p-UAACUAAAUACUAUGCAAGCUGUAGG; MIWI and MILI are mouse PIWI proteins and EfPiwi is from a freshwater sponge; tags in brackets are library labels; higher = faster piRNA-guided slicing of the target
Outline: as §1

Sequence | pre-steady-state target cleavage rate [1] | pre-steady-state target cleavage rate [2]
UCCUGGAUGAGCUUGCUUAGUAUUUAGAUA | 0.128 ± 0.02 | 0.00382 ± 0.0029
UCCUCCUACAGCUUGCUAUAGUAUUUAGUUA | 0.0206 ± 0.0064 | 0.00859 ± 0.0032
UCCUGCUACAGCUUGCAUAGUAUUUUCAUA | 0.151 ± 0.044 | 0.00529 ± 0.0027
UCCUGGAUGAGCUUGCAUAGUAUUAAGAUA | 0.00532 ± 0.0045 | 0.00505 ± 0.003
UCCUCCUACAGCUUGCAUAGUAUAUAGAUA | 0.0715 ± 0.018 | 0.0051 ± 0.0025
UCCUGGAUCAGCUUCCAUAGUAUUUAGUUA | 0.0318 ± 0.0085 | 0.00321 ± 0.0017
UCCUGCUACUGCUUGCAUAGUAUAUAGUUA | 0.121 ± 0.018 | 0.00619 ± 0.0031
UCCUCCUACAGCUUCGAUAGUAUUUAGUAA | 0.217 ± 0.02 | 0.00413 ± 0.0021
UCCUGGAACAGCUUGGAUAGUAUUAAGUUA | 0.186 ± 0.033 | 0.00405 ± 0.0034
UCCUGGAACAGCUUGCAUAGUAUUGAGUUA | 0.172 ± 0.029 | 0.00624 ± 0.0022
UCCUCCAACAGCUUGCAUAGUAUUUACAAA | 0.113 ± 0.022 | 0.00355 ± 0.0024
UCCUGCUACAGCUUGCAUAGUAUUUAGUAA | 0.182 ± 0.024 | 0.00553 ± 0.0022
UCCUCCUACAGCUUGCAUAGUUUUUUGUUA | 0.0587 ± 0.013 | 0.00441 ± 0.0026
UCCUGGAUGAGCUUGCAUAGUAUUUAGUCA | 0.172 ± 0.015 | 0.00793 ± 0.0032
UCCUGGAUGUGCUUGUCAUAGUAUUUAGUUA | 0.0294 ± 0.0075 | 0.00492 ± 0.0031
UCCUGCUACAGCUUGCAUAGUAUAAUGUUA | 0.166 ± 0.022 | 0.00304 ± 0.002
UCCUCCUACAGCUUGCAUAGUAUAUACAAA | 0.0968 ± 0.025 | 0.00313 ± 0.003
UCCUGGAUGUCCAUUGCAUAGUAUUUAGUUA | 0.127 ± 0.032 | 0.00326 ± 0.0022
UCCUCCUACAGCUUGCAUAGUAUUUAGGUA | 0.152 ± 0.045 | 0.00476 ± 0.0017
UCCUGCUACAGCUUGCAUAGUUUUUAGAUA | 0.0373 ± 0.011 | 0.00319 ± 0.0018
UCCUCCUACAGCUUGCUUAGUAUUUAGAAA | 0.091 ± 0.018 | 0.00569 ± 0.0027
UCCUGGAUCAGCUUGCAUAGUAAUUAGAUA | 0.0994 ± 0.025 | 0.00275 ± 0.0021
UCCUGCUUCAGCUUGCAUAGUAUUUUCAAA | 0.0882 ± 0.022 | 0.00362 ± 0.0023
UCCUCCUACAGCUUGCAUAGUAUAUACUUA | 0.0976 ± 0.028 | 0.00304 ± 0.0025
UCCUGGAUCAGCUUGCAUAGUAAUUACUUA | 0.0264 ± 0.0065 | 0.00233 ± 0.0022
UCCUGGAUGAGCUUGCAUAGUAUUUACUAA | 0.00674 ± 0.0044 | 0.00198 ± 0.002
UCCUCCUACAGCUUGCAUAGUAUUUAGAAA | 0.18 ± 0.028 | 0.00581 ± 0.0024
UCCUGGAUCAGCUUGCAUAGUUUUUAGAUA | 0.0159 ± 0.0066 | 0.00428 ± 0.0026

Sequence | pre-steady-state target cleavage rate [1] | pre-steady-state target cleavage rate [2]
UCCUGGUACAGCUUGCAUAGUAUUUAGCUUA | 0.204 ± 0.041 | 0.00493 ± 0.0023
UCCUGCUACAGCUUGCAUAGUAUUGAGUUA | 0.114 ± 0.027 | 0.00424 ± 0.0019
UCCUGGAACAGCUUGCAUAGUAUUUAGCUUA | 0.195 ± 0.047 | 0.00529 ± 0.0018
UCCUGGAAGAGCUUCCAUAGUAUUUAGUUA | 0.297 ± 0.085 | 0.00329 ± 0.0011
UCCUCCUACAGCUUGCAUAGUAAAAAGUUA | 0.0965 ± 0.016 | 0.00301 ± 0.0021
UCCUGCUACAGCUUGCCAUAGUAUUUAGUUA | 0.128 ± 0.015 | 0.00382 ± 0.0023
UCCUCCUUGAGCUUGCAUAGUAUUUACAAA | 0.0856 ± 0.023 | 0.00316 ± 0.0022
UCCUGGUACUCCUUGCAUAGUAUUUAGAAA | 0.0265 ± 0.01 | 0.00304 ± 0.0022
UCCUGGAUCAGCUUGCAUAGUAUUUAGCUUA | 0.149 ± 0.021 | 0.0068 ± 0.0026
UCCUGGAACAGCUUCCAUAGUAUUUAGUUA | 0.0612 ± 0.017 | 0.00225 ± 0.0021
UCCUGCUACAGCUUGCAUAGUAAUUACAAA | 0.0901 ± 0.029 | 0.00259 ± 0.0018
UCCUGGAACAGCUUGCAUAGUUAUUAGUUA | 0.0369 ± 0.0099 | 0.00251 ± 0.0017
UCCUGGUACAGCUUGCAUAGUAUUUAGGUA | 0.0562 ± 0.015 | 0.00463 ± 0.0022
UCCUGGAUGAGCUUGCAUAGUAUUUAGAUUA | 0.165 ± 0.048 | 0.00336 ± 0.002
UCCUGGAUCAGCUUGCAUAGUAUUUACAUA | 0.0335 ± 0.0081 | 0.00271 ± 0.0021
UCCUCCUACAGCUUGCAUAGGAUUUAGUUA | 0.0118 ± 0.0044 | 0.0113 ± 0.0028
UCCUGCAUCAGCUUGCAUAGUAUUUUCAAA | 0.118 ± 0.029 | 0.00236 ± 0.0016
UCCUGGAACAGCUUGCAUAGUAUUUUCAUA | 0.0434 ± 0.013 | 0.00388 ± 0.002
UCCUGGAUGACCUAGCAUAGUAUUUAGUUA | 0.0953 ± 0.022 | 0.0121 ± 0.0072
UCCUCCUACAGCUUGCAUACGUAUUUAGUUA | 0.00561 ± 0.0046 | 0.0035 ± 0.0025
UCCUGGAUGAGGAUGCAUAGUAUUUAGAAA | 0.0101 ± 0.0046 | 0.0024 ± 0.0024
UCCUGCAACAGCUUGCAUAGAAUUUAGUUA | 0.0925 ± 0.023 | 0.00434 ± 0.0021
UCCUCCUACAGCUUGCAUAGUAUAUUCAAA | 0.125 ± 0.025 | 0.00316 ± 0.0027
UCCUGCUACAGCUUGCAUAGUAUUUUCAAA | 0.137 ± 0.041 | 0.00277 ± 0.0021
UCCUCCUACAGCUUGCAUAGUUAUUAGUAA | 0.031 ± 0.011 | 0.00524 ± 0.0028
UCCUGGAUGAGCUUGCAUAGUAGUUAGUUA | 0.158 ± 0.026 | 0.00781 ± 0.0027
UCCUGGAUCAGCUUGCAAUAGUAUUUAGUUA | 0.00703 ± 0.0039 | 0.0153 ± 0.0038
